Tests used:
Format in all cases: functional
[1] = target: Solute carrier family 2, facilitated glucose transporter member 1 (Homo sapiens) (UniProt P11166); experiment: ST_JUDE_LEISH: Cytotoxicity at 2uM final concentration against transgenic Leishmania Mexicana promastigotes LmGLUT1 that are glucose transport deficient and complemented with the human glucose transporter GLUT1. Activity is measured by DNA content using SYBR green in vitro
[2] = target: Hexose transporter 1 (Plasmodium falciparum) (UniProt O97467); experiment: ST_JUDE_LEISH: Cytotoxicity at 2uM final concentration against transgenic Leishmania Mexicana promastigotes LmPfHT that are glucose transport deficient and complemented with the Plasmodium falciparum hexose transporter. Activity is measured by DNA content using SYBR green in vitro
[3] = target: Glucose transporter (Leishmania mexicana) (UniProt O61059); experiment: ST_JUDE_LEISH: Cytotoxicity at 2uM final concentration against transgenic Leishmania Mexicana promastigotes LmGT2 that are glucose transport deficient and complemented with the L. Mexicana glucose transporter 2. Activity is measured by DNA content using SYBR green in vitro

Solute carrier family 2, facilitated glucose transporter member 1 (Homo sapiens), sequence (P11166 whole entry): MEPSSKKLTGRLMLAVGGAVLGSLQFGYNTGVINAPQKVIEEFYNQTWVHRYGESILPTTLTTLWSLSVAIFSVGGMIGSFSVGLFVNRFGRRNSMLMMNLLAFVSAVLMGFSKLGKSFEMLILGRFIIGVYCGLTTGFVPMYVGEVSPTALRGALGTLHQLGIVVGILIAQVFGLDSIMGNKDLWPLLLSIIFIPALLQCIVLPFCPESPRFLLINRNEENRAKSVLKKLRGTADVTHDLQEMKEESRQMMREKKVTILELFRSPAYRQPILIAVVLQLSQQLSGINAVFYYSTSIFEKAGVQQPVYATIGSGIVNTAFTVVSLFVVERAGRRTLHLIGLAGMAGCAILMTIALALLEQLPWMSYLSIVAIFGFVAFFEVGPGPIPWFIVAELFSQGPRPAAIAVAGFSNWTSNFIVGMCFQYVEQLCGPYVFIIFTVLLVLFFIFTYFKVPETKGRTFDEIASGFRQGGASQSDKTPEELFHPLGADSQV

Structure (SMILES) | inhibition [1] [%] | inhibition [2] [%] | inhibition [3] [%]
Cc1ccc(-c2cc(C(=O)Nc3ccc(S(=O)(=O)N(C)Cc4ccccc4)cc3)[nH]n2)c(O)c1 | 0.95 | 0.3 | 1.49
COc1cc2c(c(Cl)c1OC)CCN(Cc1ccccc1)CC2c1ccc(C(N)=O)cc1 (stereo not drawn) | 2.24 | 1.77 | 1.62
CC(C)(C)c1ccc(CNCC(C)(C)c2nc(-c3ccnc(N)n3)c(-c3ccc(Cl)c(O)c3)[nH]2)cc1 | 5.04 | 6.23 | 4.54
COc1cc(NCC(O)CNc2cc(OC)c3ccccc3n2)nc2ccccc12 | 33.2 | 12.5 | 4.93
O=C(Nc1ccc(C(F)(F)F)cc1)NC1CCN(CCCCCNC(=O)C2CC2c2ccc(Cl)c(Cl)c2)CC1 (stereo not drawn) | -1.45 | -1.93 | -1.98
Nc1c2c(nc3ccc(NC(=O)Cc4ccccc4)cc13)CCCC2 | 4.09 | 5.7 | 6.71

Reference: ChEMBL document CHEMBL3433997, “St. Jude Leishmania screening dataset” (2016)
